This note sets out measurements from PubChem BioAssay (Tox21).

Assay [1] can be described thus: qHTS assay to test for compound auto fluorescence at 535 nm (green) in HEK293 cells (AID 720680).
The nature of assay [2]: qHTS assay to test for compound auto fluorescence at 460 nm (blue) in HEK293 cell free culture (AID 720681). Summed up: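 Compounds were added to cell-free DMEM with 10% FBS and fluorescence read directly. The blue channel used 405 nm excitation and 460 nm emission, with triamterene as the reference fluorophore.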
A short description of assay [3]: qHTS assay to test for compound auto fluorescence at 535 nm (green) in HEK293 cell free culture (AID 720682). The gist of the method:
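Measurement is a direct plate read of green fluorescence (485 nm in, 535 nm out) after compound addition to serum-supplemented DMEM lacking cells, with fluorescein used to express intensities.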
In general terms: qHTS replaces the single test concentration by a dilution series.

Assay [4] is described as follows: qHTS assay to test for compound auto fluorescence at 590 nm (red) in HEK293 cell free culture (AID 720683). The gist of the method: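 Cell-free wells of DMEM with 10% FBS received compound, and intrinsic fluorescence was read at excitation/emission 540/590 nm. Values expressed as equivalence to Rose Bengal sodium.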
The nature of assay [5]: qHTS assay to test for compound auto fluorescence at 590 nm (red) in HepG2 cell free culture (AID 720684). Summed up: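 Auto fluorescence equivalency versus Rose Bengal sodium, red channel Ex/Em 540/590 nm; compounds in cell-free MEM/10% FBS; DMSO vehicle control.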
A short description of assay [6]: qHTS assay to test for compound auto fluorescence at 460 nm (blue) in HepG2 cell free culture (AID 720685). Summed up:
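Cell-free plates of MEM plus 10% FBS received 23 nL compound or DMSO vehicle; blue-channel (405/460 nm) intensity scored against triamterene as reference fluorophore.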

Assay [7] in a line: qHTS assay to test for compound auto fluorescence at 535 nm (green) in HepG2 cell free culture (AID 720686).
Assay [8] can be described thus: qHTS assay to test for compound auto fluorescence at 460 nm (blue) in HepG2 cells (AID 720687). Summed up: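 HepG2 cells in MEM with 10% FBS, attached overnight at 37 C, were exposed to compound or DMSO for 1 hr at 37 C, 5% CO2. Blue fluorescence was read at 405/460 nm, with triamterene as reference fluorophore.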
In assay [9] the target is Glucocorticoid receptor (Homo sapiens) (UniProt P04150). Description: qHTS assay to identify small molecule agonists of the glucocorticoid receptor (GR) signaling pathway (AID 720691; active means well fitted activation curve with a large enough effect in the signal ratio in the repeat runs, not every such curve was filed as active; inconclusive means weak or mixed curves, or effect the other way; inactive means no such curve, though single readings can be large or run the other way; the % refers to the signal ratio; further: potency means the concentration at half of the fitted maximal effect). Summed up: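 Compounds in DMSO, alongside positive controls, were added to GR-bla HeLa reporter cells and incubated 18 h at 37 C; GRE-driven beta-lactamase was detected by fluorescence after 2 h with FRET substrate at room temperature.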
Glucocorticoid receptor (Homo sapiens), sequence (P04150 whole entry, looked up): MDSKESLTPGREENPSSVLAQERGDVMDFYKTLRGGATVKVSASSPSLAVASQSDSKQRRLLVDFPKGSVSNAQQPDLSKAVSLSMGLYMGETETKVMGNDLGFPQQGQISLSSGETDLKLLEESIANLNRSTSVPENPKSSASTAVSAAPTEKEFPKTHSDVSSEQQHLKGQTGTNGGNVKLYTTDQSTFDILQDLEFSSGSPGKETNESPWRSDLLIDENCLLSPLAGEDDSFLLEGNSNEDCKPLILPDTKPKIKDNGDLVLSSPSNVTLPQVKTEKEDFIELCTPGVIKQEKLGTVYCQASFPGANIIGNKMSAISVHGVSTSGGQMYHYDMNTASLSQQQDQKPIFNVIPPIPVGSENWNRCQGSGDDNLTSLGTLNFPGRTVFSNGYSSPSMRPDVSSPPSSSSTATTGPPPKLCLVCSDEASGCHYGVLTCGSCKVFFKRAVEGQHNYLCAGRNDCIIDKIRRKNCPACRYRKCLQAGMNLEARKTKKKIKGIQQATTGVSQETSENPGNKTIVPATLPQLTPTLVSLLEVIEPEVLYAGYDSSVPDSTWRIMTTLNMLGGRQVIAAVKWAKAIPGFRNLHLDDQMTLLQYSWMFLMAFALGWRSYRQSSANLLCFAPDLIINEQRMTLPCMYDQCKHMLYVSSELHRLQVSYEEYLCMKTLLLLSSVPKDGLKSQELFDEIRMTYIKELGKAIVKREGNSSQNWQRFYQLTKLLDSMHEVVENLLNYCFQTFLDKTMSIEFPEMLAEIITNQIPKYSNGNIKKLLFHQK

Assay [10] has the same target. Description: qHTS assay to identify small molecule antagonists of the glucocorticoid receptor (GR) signaling pathway (AID 720692; active means well fitted inhibition curve with a large enough effect in the signal ratio in the repeat runs, not every such curve was filed as active; inconclusive means weak or mixed curves, or effect the other way; inactive means no such curve, though single readings can be large or run the other way; the % refers to the signal ratio). The gist of the method:
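In a 1536-well cell format, compounds were added 4 h after seeding GR-bla HeLa cells, together with dexamethasone at 5 nM final; reporter activity was measured by FRET-substrate fluorescence following 18 h at 37 C.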

The structures appear in SMILES notation. Values without a mark were called inactive. The source made the active and inactive calls. Unless noted, the call rests on the fitted dose curve; in most records, active means well fitted curve in the direction sought with a large enough effect in the repeat runs; inconclusive means weak or mixed curves; inactive means flat fitted curve, though single readings scatter.
On the % scale 0 is the no-effect control and ±100 the full control effect.

As to `O=C(O)Cc1csc(-c2ccc(Cl)cc2)n1`, the outcome in assay [1], in assay [2], in assay [3], in [4], in assay [5] and in assay [6] was inactive. For the same molecule, the call in assay [7] and in assay [8] was inactive.

As for `CCC1C(=O)OCC1Cc1cncn1C` (centres undefined), the outcome in assay [1], in assay [2], in assay [3], in assay [4], in assay [5] and in assay [6] was inactive. The call in assay [7] and in assay [8] was inactive.

`CCCCCCCCCCOc1cc2c(=O)c(C(=O)OCC)c[nH]c2cc1OCC`: the molecule was classed as inactive in assay [1], in [2], in assay [3], in assay [4], in [5] and in [6]. For the same molecule, the molecule was called inactive in [7] and in assay [8].

With `NO`, the call in [1], in assay [2], in assay [3], in [4], in assay [5] and in [6] was inactive. Besides, the molecule was called inactive in [7] and in [8].

Take `CCCCOCCOC(=O)CCCCCCCCC(=O)OCCOCCCC`: the molecule was classed as inactive in assay [1], in [2], in [3], in [4], in [5] and in assay [6]. Moreover, the molecule was called inactive in [7] and in assay [8].

Take `Clc1cc(Cl)c(Cl)nc1Cl`: the call in [1], in assay [2], in assay [3], in assay [4], in assay [5] and in assay [6] was inactive. The molecule was classed as inactive in assay [7] and in assay [8].

With `CC[N+](C)(CC)CCOC(=O)C1c2ccccc2Oc2ccccc21`, the result in assay [1], in assay [2], in assay [3], in [4], in assay [5] and in [6] was inactive. Moreover, the molecule was classed as inactive in assay [7] and in assay [8].

Regarding `C=C(C)C(=O)OCCOCCOCCOCCOC(=O)C(=C)C`, the outcome in assay [1], in assay [2], in assay [3], in assay [4], in [5] and in assay [6] was inactive. The molecule was classed as inactive in assay [7] and in assay [8].

For `CCN[C@@H]1C[C@H](N)[C@@H](OC2OC(CN)=CCC2N)[C@H](O)[C@H]1O[C@H]1OC[C@](C)(O)[C@H](NC)[C@H]1O` (some centres undefined), the result in assay [1], in assay [2], in [3], in [4], in [5] and in assay [6] was inactive. Further, the call in [7] and in assay [8] was inactive.

As for `CCCCCCC1CCC(=O)O1` (centres undefined), the call in [1], in [2], in assay [3], in [4], in assay [5] and in assay [6] was inactive. Further, the result in [7] and in assay [8] was inactive.

With `Cc1nc2ccc(CN(C)c3ccc(C(=O)N[C@@H](CCC(=O)O)C(=O)O)s3)cc2c(=O)[nH]1`, the result in [1], in assay [2], in assay [3], in assay [4], in assay [5] and in assay [6] was inactive. The outcome in assay [7] and in [8] was inactive.

Regarding `Cc1ccc(C(=O)c2ccccc2)cc1`, the call in assay [1], in assay [2], in assay [3], in [4], in assay [5] and in assay [6] was inactive. The call in assay [7] and in assay [8] was inactive. In addition, the Potency entry in assay [9] and in [10] was “inactive” throughout.

On to `C[N+]12CCC(CC1)C(OC(=O)C(O)(c1ccccc1)c1ccccc1)C2` (centres undefined), for which the fluorescence, % of fluorescein in assay [1] was 0.041% [at 18.6 µM]. Moreover, the fluorescence, % of fluorescent control in assay [2] was 0.066% [at 18.6 µM]; in [4], 0.0635% [at 18.6 µM]; in assay [6], -0.0875% [at 18.6 µM]; in assay [8], 0.0552% [at 18.6 µM]. Further, in assay [3], the activity change was 0.0169% [at 18.6 µM]. The fluorescence, % of Rose Bengal in assay [5] is 0.213% [at 18.6 µM]. For the same molecule, in assay [7], the fluorescence, % of fluorescein control is -0.0194% [at 18.6 µM]. Also, in assay [9], the Potency result is “inactive”.

For `CC1=CC(=O)[C@H]2C[C@@H]1C2(C)C`, the molecule was classed as inactive in assay [1], in [2], in assay [3], in assay [4], in [5] and in assay [6]. Moreover, the molecule was called inactive in assay [7] and in [8]. Further, the Potency entry in assay [9] and in [10] was “inactive” throughout.

With `CCCc1nn(C)c2c(=O)[nH]c(-c3cc(S(=O)(=O)N4CCN(C)CC4)ccc3OCC)nc12`, the call in [1], in assay [2], in assay [3], in [4], in [5] and in assay [6] was inactive. Besides, the outcome in assay [7] and in [8] was inactive. Further, in assay [9], the Potency entry is “inactive”.

Consider `CCCCCC(=O)OCCc1ccccc1`, for which the result in assay [1], in assay [2], in assay [3], in assay [4], in assay [5] and in assay [6] was inactive. Besides, the result in assay [7] and in assay [8] was inactive. Besides, the Potency result in [9] and in assay [10] was “inactive” each time.

For `COc1c(N2CCNC(C)C2)c(F)cc2c(=O)c(C(=O)O)cn(C3CC3)c12` (centres undefined), the outcome in assay [1], in assay [2], in assay [3], in [4], in assay [5] and in [6] was inactive. The result in assay [7] and in [8] was inactive. Further, the Potency entry in assay [9] and in [10] was “inactive” each time.

Take `CCO[Si](OCC)(OCC)c1ccccc1`: the outcome in assay [1], in [2], in assay [3], in assay [4], in assay [5] and in assay [6] was inactive. Also, the molecule was called inactive in [7] and in assay [8]. Further, the Potency entry in assay [9] and in [10] was “inactive” each time.

Regarding `NC(=O)Cc1cccc2ccccc12`, the outcome in assay [1], in assay [2], in assay [3], in [4], in [5] and in assay [6] was inactive. Further, the molecule was classed as inactive in assay [7] and in [8]. Also, the Potency result in [9] and in [10] was “inactive” each time.

Take `C[C@@H]1C[C@H]2[C@@H]3C[C@H](F)C4=CC(=O)C(Cl)=C[C@]4(C)[C@@]3(F)[C@@H](O)C[C@]2(C)[C@@]1(O)C(=O)CO`: the outcome in [1], in assay [2], in assay [3], in [4], in assay [5] and in [6] was inactive. The molecule was classed as inactive in [7] and in assay [8]. Also, the Potency in assay [9] was 15.1 nM [inconclusive] (active).

In the case of `CC(C)(C#N)Nc1nc(Cl)nc(NC2CC2)n1`, the molecule was classed as inactive in [1], in assay [2], in assay [3], in assay [4], in assay [5] and in assay [6]. Besides, the molecule was classed as inactive in assay [7] and in assay [8]. The Potency result in assay [9] is “inactive”.

On to `CC[N+](CC)(CC)CCOc1cccc(OCC[N+](CC)(CC)CC)c1OCC[N+](CC)(CC)CC`, for which the molecule was called inactive in [1], in assay [2], in assay [3], in [4], in assay [5] and in assay [6]. The outcome in [7] and in assay [8] was inactive. For the same molecule, the Potency entry in [9] and in assay [10] was “inactive” each time.
